This passage reports outcome and AC50 results from PubChem BioAssay (EPA / NIEHS).

Several values for one entry are separate records, joined by “and”; a condition that tells them apart may be missing. Equal values may be shown once. Activity calls are given as the source filed them. The calls were made as follows: active = hit-call score of the fitted dose curve at least 0.9, where 1 is the maximum; inactive = score below 0.9.

Read-out in the assay: Matrix Metallopeptidase 1 (MMP1), MMP1 (gene 4312)
Put plainly: BSK_hDFCGF_MMP1: BioMAP Diversity Plus: hDFCGF Assay for Matrix Metallopeptidase 1 (MMP1) Biomarker Activity (AID 2283064). Conditions: primary human foreskin fibroblasts; actives raise or lower the signal. As to the method:
BSK_hDFCGF is a cell-based, multiplexed-readout assay that uses foreskin fibroblast, a human skin primary cell, with measurements taken at 24 hours after chemical dosing in a 96-well plate.BSK_hDFCGF_MMP1 is an assay component measured in the BSK_hDFCGF assay. It measures MMP-1 antibody related to regulation of gene expression using ELISA technology.Data from the assay component BSK_hDFCGF_MMP1 was analyzed into 1 assay endpoint. This assay endpoint, BSK_hDFCGF_MMP1, was analyzed with bidirectional fitting relative to DMSO as the negative control and baseline of activity. Using a type of binding reporter, gain or loss-of-signal activity can be used to understand changes in the signaling as they relate to the gene MMP1. Furthermore, this assay endpoint can be referred to as a primary readout, because this assay has produced multiple assay endpoints where this one serves a signaling function. To generalize the intended target to other relatable targets, this assay endpoint is annotated to the protease intended target family, where the subfamily is matrix metalloproteinase.
The levels of cell surface (or secreted, indicated by the prefix "s") biomarker endpoints were measured by ELISA. Overt cytotoxicity to cells in confluent adherent cultures (all systems other than the BT system) was assessed by measuring total protein levels using sulforhodamine B (SRB) staining in parallel cultures at the time of biomarker measurements, indicated as SRB endpoints. For proliferation assays for adherent cell types, individual cell types are cultured at sub-confluence and relative cell numbers quantified by SRB staining at time points optimized for each system (48 h: 3C and CASM3C systems; 72 h: BT and HDF3CGF systems; 96 h: SAg system). SRB was performed by staining cells with 0.1% SRB after fixation with 10% TCA and reading wells at 560 nm.Viability and proliferation of PBMC (T cells) was quantified by Alamar Blue reduction for the SAg and BT systems. For PBMC viability (referred to as PBMC Cytotoxicity within the assay endpoint names), cells were plated (75,000/well in a 96-well plate) and then chemical samples added for 1 h before addition of activators, SEB and TSST-1 (20 ng/mL final concentration each). Cells were incubated for 90 h. Then, Alamar Blue (20 uL/well) (Invitrogen, Cat DAL1100) was added for 6 h, and the plates were read with a fluorescence microplate reader at 546/580 nm (excitation/emission). For PBMC proliferation, cells were plated and activated as above but incubated for only 16 h prior to addition of Alamar Blue. Plates were read after 6 h.
Consider `CC(C=O)Cc1ccc(C(C)(C)C)cc1` (stereo not given), for which the result was inactive.
In general, AC50 refers to the concentration giving half of the maximal activity seen. Take `CC(C)(C)CC(C)(C)c1ccc(OCCOCC[N+](C)(C)Cc2ccccc2)cc1`: the AC50 is 5 µM (active).
Take `c1ccc(Oc2ccccc2)cc1`: the outcome was inactive.
With `CCCCCC(C=O)=Cc1ccccc1`, the AC50 is 0.146 µM (active).
Consider `Clc1cc(Cl)c(-c2c(Cl)c(Cl)cc(Cl)c2Cl)cc1Cl`, for which the AC50 is 18.5 µM (active).
`O=C1c2ccccc2C(=O)c2c(O)ccc(O)c21`: the outcome was inactive.
On to `CS(=O)(=O)c1ccc(C2=C(c3ccccc3)C(=O)OC2)cc1`, for which the outcome was inactive.
`C=C(C)C(=O)OCCOCCOCCOCCOC(=O)C(=C)C`: the outcome was inactive.
In the case of `C=CC(C)(O)CCC=C(C)C` (stereo not given), the outcome was inactive.
On to `CS(=O)(=O)OCCCCOS(C)(=O)=O`, for which the result was inactive.
Regarding `CCOC(=O)C(C#N)=C(c1ccccc1)c1ccccc1`, the result was inactive.
Still for that read-out and setting: the result for `O=C(Nc1ccc2c(O)c(N=Nc3ccc(N=Nc4ccc(S(=O)(=O)O)cc4)cc3)c(S(=O)(=O)O)cc2c1)c1ccccc1` reads “inactive”.
With `COc1ccc(OC)c(N=Nc2c(O)ccc3ccccc23)c1`, the AC50 was 14.2 µM (active).
Consider `CCCCCCC(CO)CCCC` (stereo not given), for which the AC50 is 31.1 µM (active) and 30.7 µM (active).
`CC=Cc1ccc(OCC)c(O)c1`: the result was inactive.
For the molecule `CC(=O)c1c(C)c([N+](=O)[O-])c(C(C)(C)C)c([N+](=O)[O-])c1C`, the result was inactive.
With `C[C@@H]1CCN(C(=O)[C@H](CCCN=C(N)N)NS(=O)(=O)c2cccc3c2NC[C@H](C)C3)[C@@H](C(=O)O)C1`, the result was inactive.
On to `C1=CC2C3C=CC(C3)C2C1` (stereo not given), for which the outcome was inactive.
Consider `CN(C)C(=S)SC(=S)N(C)C`, for which the AC50 was 36.2 µM (active).
As for `CN(C)C(=O)Nc1ccc(Oc2ccc(Cl)cc2)cc1`, the outcome was inactive.
Regarding `CCCCOC(=O)CCCCCCCC(=O)OCCCC`, the outcome was inactive.
For the molecule `c1ccc(CCc2ccccc2)cc1`, the AC50 was 36.7 µM (active).
For the molecule `CC1(C)CCC[C@]2(C)[C@H]3CCO[C@]3(C)CC[C@@H]12`, the AC50 was 35 µM (active) and 36 µM (active).
With `Oc1c(Cl)cc(Cl)c(Cl)c1Cc1c(O)c(Cl)cc(Cl)c1Cl`, the AC50 was 3.28 µM (active).
In the case of `Cc1cc(CCC(=O)OCCOCCOCCOC(=O)CCc2cc(C)c(O)c(C(C)(C)C)c2)cc(C(C)(C)C)c1O`, the result was inactive.
`CC1(C)C2=CCCC(C)(C)[C@]23CC[C@H]1C3`: the outcome was inactive.
Same read-out and setting: the result for `IC(I)I` reads “inactive”.
Consider `CCCCN(CCCC)C(=O)N(CCCC)CCCC`, for which the AC50 is 11.5 µM (active).
Turning to `CSCCC=O`, the result was inactive.
For `C=C(C)[C@H]1CC=C(C)C(=O)C1`, the outcome was inactive.
As for `C=C(C)C(=O)OCCOCCOCCOC(=O)C(=C)C`, the outcome was inactive.
On the same count and under the same terms, the result for `O=CN1CCOCC1` reads “inactive”; that for `CN(c1nccc(=O)[nH]1)C1CCN(c2nc3ccccc3n2Cc2ccc(F)cc2)CC1`, “inactive”.
`c1ccc2cc(Nc3ccc(Nc4ccc5ccccc5c4)cc3)ccc2c1`: the outcome was inactive.
Consider `O=C1OC2(c3ccccc31)c1ccc(O)c(Br)c1Oc1c2ccc(O)c1Br`, for which the outcome was inactive.
With `COc1cc(Cl)c(OC)cc1N`, the outcome was inactive.
As for `CC(=O)Nc1ccc(C(=O)CCl)cc1`, the AC50 is 10.5 µM (active).
With `O=C1OC[C@H](Cc2cccc(O)c2)[C@H]1Cc1cccc(O)c1`, the outcome was inactive.
Take `C=C(C)C(=O)OCC(CC)(COC(=O)C(=C)C)COC(=O)C(=C)C`: the half-maximal activity concentration (AC50) is 37.9 µM (active).
For the molecule `CC(C)(N=C=O)c1cccc(C(C)(C)N=C=O)c1`, the outcome was inactive.
